Assay outcomes: PubChem BioAssay, several laboratories
GDH-TPI counter – inhibits GDH-TPI coupling enzymes, artifact for Mtb FBA screen. GDH-TPI coupled enzyme counterscreen, NADH absorbance. inhibition, % at 4.8 µM. 360,000 compounds, 1.2% hits. AID 588335; in the data active = inhibition above about 30%;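 note: 0% = DMSO wells and 100% = wells lacking the enzyme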
Y pestis TopoI – Y. pestis Topo-I inhibition via cleavage products; activity, % at 10 µM; AID 504884; Y. pestis Topo-I cleavage product accumulation, plate reader; 360,000 compounds, 0.064% hits; in the data active = activity above about 50%, passing the limit was not always enough
TcdB inh – blocks C. difficile toxin B glycohydrolase activity. inhibition, % at 9.99 µM. AID 652162. 350,000 compounds, 0.24% hits. TcdB glycohydrolase enzymatic assay, plate reader; in the data active = inhibition above about 10%
FBA Mtb inh – inhibitors of M. tuberculosis fructose-bisphosphate aldolase. inhibition, % at 1 µM. 360,000 compounds, 2.3% hits. AID 588726. purified M. tuberculosis FBA, fluorescence read-out; in the data active = inhibition above about 27%;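 note: 0% = vehicle and 100% = reference inhibitor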
Target sequence (P9WQA3 whole entry, looked up): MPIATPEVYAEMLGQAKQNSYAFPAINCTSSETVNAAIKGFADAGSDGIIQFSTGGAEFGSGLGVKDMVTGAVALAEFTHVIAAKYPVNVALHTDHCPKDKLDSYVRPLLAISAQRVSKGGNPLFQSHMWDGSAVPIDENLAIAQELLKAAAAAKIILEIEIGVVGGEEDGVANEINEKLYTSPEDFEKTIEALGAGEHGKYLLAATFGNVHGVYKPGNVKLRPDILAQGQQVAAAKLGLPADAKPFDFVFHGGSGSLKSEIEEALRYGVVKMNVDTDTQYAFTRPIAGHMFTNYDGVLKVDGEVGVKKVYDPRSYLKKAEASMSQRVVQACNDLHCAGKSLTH
PrPC TRFRET – inhibitors of human cell surface prion protein PrPC; P04156; TR-FRET read-out; inhibition, % at 13.8 µM; 370,000 compounds, 0.43% hits; AID 720596; in the data active = inhibition above about 24%; note: 0% = median of the test wells and 100% = reference compound wells
The depositor's hits bear a star. Most compounds without a hit are left out; they make up all but 3.2% or so of the library.

Results for c1ccc2c(c1)NC1(CCCC1)n1c-2nc2ccccc21 ?
GDH-TPI counter: 11; Y pestis TopoI: -2; TcdB inh: 2; FBA Mtb inh: active; PrPC TRFRET: 10

What do the screens show for `N#Cc1c(-c2ccco2)cc(-c2ccc(F)cc2)nc1N`?
GDH-TPI counter: 16; Y pestis TopoI: -11; FBA Mtb inh: 154*; PrPC TRFRET: -5

Results for C[C@@H]1CN([C@@H](C)CO)C(=O)Cc2cc(NS(C)(=O)=O)ccc2O[C@H]1CN(C)C(=O)Nc1cccc2ccccc12 ?
TcdB inh: 0

Results for Cc1cccc(C2=NN(c3ccccc3)[C@H](CO)[C@H]2c2ccccc2)c1 ?
GDH-TPI counter: -9; Y pestis TopoI: -11; FBA Mtb inh: 59*

How did C[C@@H]1CCCCO[C@H](CN(C)C(=O)Nc2cccc3ccccc23)[C@H](C)CN([C@@H](C)CO)C(=O)c2cc(NC(=O)Nc3ccc(F)cc3)ccc2O1 do in these assays?
TcdB inh: -1

What do the screens show for `CCC(=O)N1[C@@H]2Cn3c(ccc(-c4ccccc4)c3=O)[C@H]1[C@@H](C(=O)N(C)C)[C@@H]2CO`?
TcdB inh: 0

How did Cc1ccc(-c2[nH]c(-c3ccc(C(=O)O)cc3)nc2-c2ccccc2)cc1 do in these assays?
GDH-TPI counter: 17; Y pestis TopoI: -2; TcdB inh: 2; FBA Mtb inh: active; PrPC TRFRET: 6

What do the screens show for `O=C(N=Nc1c(O)[nH]c2ccc(Br)cc12)c1ccco1`?
GDH-TPI counter: 39*; Y pestis TopoI: -3; TcdB inh: 0; FBA Mtb inh: -3; PrPC TRFRET: -17

How did CC1(C2CC2)NC(=O)N(CC(=O)Nc2ccccc2-c2ccccc2)C1=O (stereo unspecified) do in these assays?
GDH-TPI counter: 3; Y pestis TopoI: 12; TcdB inh: -1; FBA Mtb inh: 4; PrPC TRFRET: 0

What do the screens show for `Cc1nc(NCc2ccco2)c2c3c(sc2n1)CCC3`?
GDH-TPI counter: -5; Y pestis TopoI: 4; FBA Mtb inh: 4; PrPC TRFRET: 5

How did C[C@H](CO)N1C[C@H](C)[C@H](CN(C)S(=O)(=O)c2ccccc2)Oc2c(NS(=O)(=O)c3ccccc3)cccc2C1=O do in these assays?
TcdB inh: -2

What do the screens show for `Cn1c(/C=N/NC(=O)c2ccccc2)nc2ccccc21`?
GDH-TPI counter: 47*; Y pestis TopoI: 12; TcdB inh: 0; FBA Mtb inh: 8; PrPC TRFRET: -10

How did COCCNc1cc(C)c(C#N)c2nc3ccccc3n12 do in these assays?
GDH-TPI counter: 10; Y pestis TopoI: -4; FBA Mtb inh: 193*; PrPC TRFRET: -7

How did COCC(=O)N1CC[C@@H]2[C@H]1c1cc(-c3cccc(F)c3)ccc1N(C)[C@@H]2CO do in these assays?
TcdB inh: 0

Results for O=C(NCC1CC1)C1Cc2c(-c3cccc(F)c3)ccnc2O1 (stereo unspecified) ?
GDH-TPI counter: 10; Y pestis TopoI: 11; TcdB inh: 0; FBA Mtb inh: 2; PrPC TRFRET: -6

What do the screens show for `COc1ccc(/C=C(\NC(=O)c2ccccc2)C(=O)N/N=C/c2sccc2C)cc1`?
GDH-TPI counter: 40*; Y pestis TopoI: -5; TcdB inh: 1; FBA Mtb inh: 2; PrPC TRFRET: -3

How did CC1(C)Cc2ccccc2-c2nc(NCCO)n(-c3ccccc3)c(=O)c21 do in these assays?
GDH-TPI counter: 18; Y pestis TopoI: 6; FBA Mtb inh: 173*; PrPC TRFRET: 4

What do the screens show for `CCc1cc2c(CN3CCN(CCO)CC3)cc(=O)oc2cc1O`?
GDH-TPI counter: 21; Y pestis TopoI: -3; FBA Mtb inh: 187*; PrPC TRFRET: -3

What do the screens show for `CCOC(=O)c1c(-c2cc(OC)c(OC)c(OC)c2)csc1NC(=O)c1ccccc1`?
GDH-TPI counter: 7; Y pestis TopoI: 35; TcdB inh: 1; FBA Mtb inh: 6; PrPC TRFRET: 1

What do the screens show for `CNCc1sccc1C`?
GDH-TPI counter: 3; Y pestis TopoI: -2; TcdB inh: 1; FBA Mtb inh: 34*; PrPC TRFRET: 10

How did CCC1(CC)Nc2ccccc2C(=O)N1c1ccc(NC(C)=O)cc1 do in these assays?
GDH-TPI counter: 17; Y pestis TopoI: -1; FBA Mtb inh: 4; PrPC TRFRET: -1

How did c1nc2sc3c(c2c2nnnn12)CCCC3 do in these assays?
GDH-TPI counter: 14; Y pestis TopoI: -7; FBA Mtb inh: 22; PrPC TRFRET: -4

What do the screens show for `CCc1c(C)c2cc(Cl)c(O)c(CN(CC)CC)c2oc1=O`?
GDH-TPI counter: 13; Y pestis TopoI: -4; TcdB inh: 2; FBA Mtb inh: active; PrPC TRFRET: -6

Results for CC(C)NC(=O)N(C)C[C@H]1OCc2ccccc2-c2c(n(C)c3ccccc23)C(=O)N([C@@H](C)CO)C[C@H]1C ?
TcdB inh: 0

What do the screens show for `Cc1occc1C(=O)N/N=C/c1ccc(N(C)C)cc1`?
GDH-TPI counter: 81*; Y pestis TopoI: 2; TcdB inh: 0; FBA Mtb inh: 12; PrPC TRFRET: 13

What do the screens show for `CC1(C)OC2C(CO)OC(n3cnc4c(=S)nc(N)[nH]c43)C2O1` (stereo unspecified)?
FBA Mtb inh: 3

What do the screens show for `Cc1c(-n2c(O)c(C3=c4ccccc4=NC3=O)sc2=S)c(=O)n(-c2ccccc2)n1C`?
GDH-TPI counter: 0; Y pestis TopoI: 1; TcdB inh: 18*; FBA Mtb inh: 0; PrPC TRFRET: -9

What do the screens show for `COc1cccc(C(=O)Nc2ccc3c(c2)C(=O)N(C)C[C@@H](OC)[C@H](C)CN[C@H](C)CO3)c1`?
TcdB inh: -1

What do the screens show for `CCCCc1cc(=O)oc2c(CN3CCCC3)c(O)ccc12`?
GDH-TPI counter: 4; Y pestis TopoI: 2; FBA Mtb inh: active; PrPC TRFRET: -3

Results for O=C(c1ccc(Cl)cc1[N+](=O)[O-])N1CCOCC1 ?
GDH-TPI counter: -4; Y pestis TopoI: 5; TcdB inh: -1; FBA Mtb inh: 1; PrPC TRFRET: -9

How did CCOc1ccc(/C=N/NC(=O)c2cc3c(OC)cc(OC)c(OC)c3[nH]2)cc1 do in these assays?
GDH-TPI counter: 34*; Y pestis TopoI: 3; TcdB inh: 0; FBA Mtb inh: 1; PrPC TRFRET: 13

Results for O=C(CSC1=NNC(c2ccccn2)S1)Nc1ccc(C(F)(F)F)cc1 (stereo unspecified) ?
GDH-TPI counter: 32*; Y pestis TopoI: -6; TcdB inh: 0; FBA Mtb inh: -2; PrPC TRFRET: 7

How did Cc1cc(=O)[nH]c(SCC(=O)NNC(=O)Cc2ccccc2)n1 do in these assays?
GDH-TPI counter: 4; Y pestis TopoI: 8; TcdB inh: 0; FBA Mtb inh: 7; PrPC TRFRET: 4

What do the screens show for `C[C@@H]1CN([C@@H](C)CO)S(=O)(=O)c2ccc(-c3ccccc3)cc2O[C@H]1CN(C)Cc1ccccn1`?
TcdB inh: 0

How did COc1ccc(OC)c(N=CC2=C(O)CC(C)(C)CC2=O)c1 do in these assays?
GDH-TPI counter: 39*; Y pestis TopoI: 13; FBA Mtb inh: 3; PrPC TRFRET: 3
